Measurements published in PubChem BioAssay AID652115 (Broad Institute, 2013).
“And” between values parts separate entries of the source, which are not always exact repeats. Identical values can stand only once. The whole screen tested about 330,000 compounds, of which about 3,800 (1.2%) were called active. Rule as the data show it: active = inhibition above about 15%; inconclusive = no clear call, values can overlap the other calls; inactive = below that. Only a selection was taken, and actives are over-represented in it overall. Some compounds were tested as several samples or in several runs, with calls that do not always agree.

What follows are compounds tested against NAD-dependent protein deacylase sirtuin-5, mitochondrial (Homo sapiens) (UniProt Q9NXA8) (assay: SIRT5 desuccinylase inhibitors, primary screen, biochemical, fluorescence imaging, single point, set 5 (AID 652115)). Conditions: Purified SirT5, succinyl-peptide AMC, trypsin-coupled fluorescence; at 15 µM; stronger effect = higher value.
Chain of NAD-dependent protein deacylase sirtuin-5, mitochondrial (Homo sapiens) (Q9NXA8 whole entry, looked up): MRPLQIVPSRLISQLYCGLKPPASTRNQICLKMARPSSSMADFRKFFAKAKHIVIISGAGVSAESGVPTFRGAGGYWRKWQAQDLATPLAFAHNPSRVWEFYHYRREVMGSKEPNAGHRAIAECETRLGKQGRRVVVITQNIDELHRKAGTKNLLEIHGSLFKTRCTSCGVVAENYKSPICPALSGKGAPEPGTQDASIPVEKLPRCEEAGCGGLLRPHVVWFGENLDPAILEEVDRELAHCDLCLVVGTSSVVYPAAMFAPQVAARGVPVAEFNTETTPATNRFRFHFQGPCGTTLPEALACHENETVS

SMILES | inhibition
CN(Cc1cccc2ncccc12)C(=O)CC1C(=O)NCCN1Cc1ccc(F)cc1 (configuration not stated) | 7.41% (inactive)
COc1ccccc1S(=O)(=O)N(C)C[C@@H]1Oc2cc(C#CCC3CCCC3)ccc2S(=O)(=O)N([C@H](C)CO)C[C@H]1C | 18.3% (active)
C[C@@H]1CN([C@@H](C)CO)S(=O)(=O)c2ccc(C#CCC3CCCC3)cc2O[C@@H]1CN(C)C | 2.36% (inactive)
C[C@H](CO)N1C[C@H](C)[C@H](CN(C)CC2CCCCC2)OCCCC[C@H](C)Oc2ccc(NS(=O)(=O)c3ccc(F)cc3)cc2C1=O | 13.2% (inactive)
CCNC(=O)c1cc2c(c(-c3cccc(C4=CCCC4)c3)n1)[C@H](CCO)N([S@@](=O)C(C)(C)C)C2 | 13.7% (inactive)
COc1ccc(Cl)cc1NC(=O)COc1ccc2c(c1)OCO2 | -11.6% (inactive)
CCC(=O)N1[C@@H]2CN(C(=O)Nc3ccc(Cl)cc3)c3ccccc3[C@@H]2[C@@H]1CO | -1.71% (inactive)
COC(=O)C[C@H]1CC[C@H]2[C@@H](COc3ccc(NC(=O)C4CC4)cc3C(=O)N2C)O1 | 4.29% (inactive)
Cc1ccc(C(=O)NCC(=O)NCc2cc(=O)n(C)c(=O)n2C)cc1 | 31.9% (active)
Nc1ccccc1-c1cn(CC(=O)Nc2ccon2)nn1 | -0.431% (inactive)
Cn1cnnc1SCC(=O)NNC(=O)COc1ccc(Br)cc1 | -1.96% (inactive)
O=C(O)C(c1ccccc1)N1C(=O)/C(=C\c2ccc(-c3cccc(Cl)c3)o2)SC1=S (configuration not stated) | 43.9% (active)
COCC(=O)Nc1ccc2c(c1)OC[C@@H](C)N(C(=O)c1cnccn1)C[C@H](C)[C@H](OC)CN(C)C2=O | -3.74% (inactive)
CCCC(=O)Nc1ccc2c(c1)C(=O)N(C)C[C@H](OC)[C@@H](C)CN(C(C)=O)[C@H](C)CO2 | 0.113% (inactive)
COc1cc(C2C(C(=O)c3ccco3)=C(O)C(=O)N2c2cc(C)on2)ccc1OCc1ccccc1 (configuration not stated) | -4.04% (inactive)
C[C@@H]1CN([C@H](C)CO)S(=O)(=O)c2ccc(C#CCN(C)C)cc2O[C@H]1CN(C)C(=O)CC1CC1 | 2.43% (inactive)
Cc1ccc(SCCC(=O)NC(C(C)C)C(C)C)cc1 | 15.4% (active)
CCC(=O)N1C[C@@H](C)[C@H](OC)CN(C)C(=O)c2cc(NC(=O)NC3CCCC3)ccc2OC[C@H]1C | 3.98% (inactive)
COCC(=O)N(C)C[C@@H]1Oc2cc(C#Cc3cccnc3)ccc2S(=O)(=O)N([C@H](C)CO)C[C@H]1C | -3.01% (inactive)
COc1ccc(S(=O)(=O)N2CCCCC2)cc1NC(=O)C1CC(=O)N(c2ccc3c(c2)OCCO3)C1 (configuration not stated) | -0.216% (inactive)
COCOCCn1cc(CN2CCS(=O)(=O)N(Cc3ccc(-c4ccccc4)cc3)C(CC(C)C)C2=O)nn1 (configuration not stated) | -0.714% (inactive)
CN(C)S(=O)(=O)N1CCN(c2ccc([N+](=O)[O-])cc2)CC1 | 17.4% (active)
Cc1ccc(S(=O)(=O)N(C)C[C@H]2OCCCC[C@@H](C)Oc3ccc(NS(C)(=O)=O)cc3C(=O)N([C@H](C)CO)C[C@@H]2C)cc1 | -1.35% (inactive)
C[C@@H]1CN([C@@H](C)CO)S(=O)(=O)c2ccc(-c3ccc(F)cc3)cc2O[C@@H]1CN(C)CC1CC1 | -1.76% (inactive)

SMILES | inhibition
O=[N+]([O-])c1ccc(N2CCOCC2)cc1 | -2.77% (inactive)
Cc1ccccc1S(=O)(=O)N[C@H]1CC[C@@H](CCn2cc(Cc3ccccc3)nn2)O[C@H]1CO | 31.4% (active)
COC(=O)COc1cccc2c(=O)n(CC(=O)NCCc3ccc(OC)c(OC)c3)ccc12 | 15.1% (active)
CCCNC(=O)N1CC(=O)N2[C@H](CO)[C@H](c3ccc(C#Cc4cccc(OC)c4)cc3)[C@H]2C1 | -0.038% (inactive)
COc1ccc(NC(=O)Nc2ccc3c(c2)C(=O)N([C@H](C)CO)C[C@@H](C)[C@H](CN(C)CC2CCCCC2)OCCCC[C@@H](C)O3)cc1 | -2.57% (inactive)
Cc1noc(C)c1NC(=O)N[C@@H]1C=C[C@@H](CC(=O)Nc2ccccc2)O[C@H]1CO | 32.2% (active)
O=C(CN1CCOCC1)N1CCCCN2[C@H](C1)[C@H](c1ccc(-c3ccccc3F)cc1)[C@@H]2CO | 22.6% (active)
COc1cccc(S(=O)(=O)N2[C@@H]3CNC[C@H]2C3c2ccc(-c3cccc(C(=O)N(C)C)c3)cc2)c1 (some centres not stated) | 3.63% (inactive) and 4.46% (inactive)
N#Cc1ccc(-c2ccc(C3[C@@H]4CN(S(=O)(=O)c5ccccc5F)C[C@H]3N4)cc2)cc1 (some centres not stated) | -1.48% (inactive) and -0.825% (inactive)
CCCNC(=O)N1C[C@H](O)COC[C@H]2O[C@@H](CC(=O)NCc3ccncn3)CC[C@@H]21 | 0.03% (inactive)
CO[C@@H]1CC[C@H]2CCN(C)C(=O)[C@@H](C)CN(C)C(=O)c3cccc(C#N)c3OC[C@@H]1O2 | -2.44% (inactive)
C[C@H](CO)N1C[C@H](C)[C@H](CN(C)C(=O)Nc2ccc(F)cc2)OCCCC[C@H](C)Oc2ccc(NC(=O)CCC(F)(F)F)cc2C1=O | -0.898% (inactive)
O=C(C1CCC1)N1CC(=O)N2[C@H](C1)[C@@H](c1ccc(-c3ccccc3F)cc1)[C@@H]2CO | 3.28% (inactive)
COc1ccc(S(=O)(=O)Nc2ccc3c(c2)C(=O)N([C@@H](C)CO)C[C@H](C)[C@H](CN(C)S(=O)(=O)c2ccc(F)cc2)OCCCC[C@@H](C)O3)cc1 | 11.3% (inactive)
C(=N\Nc1ccc2ccccc2n1)/c1ccc2c(c1)OCO2 | 15.4% (active)
Cc1cccc(-c2ccc([C@H]3[C@H](CO)N4CCCCN(S(=O)(=O)c5cn(C)cn5)C[C@@H]34)cc2)c1 | -2.31% (inactive)
CO[C@@H]1CN(C)C(=O)c2cc(NC(=O)C3CC3)ccc2OC[C@@H](C)N(Cc2nccs2)C[C@@H]1C | -0.135% (inactive)
C[C@@H]1CCCCO[C@H](CN(C)Cc2ccc(C(F)(F)F)cc2)[C@H](C)CN([C@H](C)CO)C(=O)c2cc(NC(=O)Nc3ccc(F)cc3)ccc2O1 | 5.62% (inactive)
Cc1ccc(NC(=O)C2CC(=O)N(c3ccc4c(c3)OCCO4)C2)cc1S(=O)(=O)N1CCCCCC1 (configuration not stated) | 15.7% (active)
O=S(=O)(c1ccccc1)N1C[C@@H]2[C@H](c3ccccc31)[C@H](CO)N2Cc1ccccn1 | 1.34% (inactive)
COc1ccc2c3c(n(C)c2c1)[C@@H](CO)NCC31CCN(CC2CCCC2)CC1 | -0.874% (inactive)
C[C@H](CO)N1C[C@H](C)[C@H](CN(C)Cc2ccc(Oc3ccccc3)cc2)Oc2c(NC(=O)CCCCCC(=O)Nc3ccccc3N)cccc2C1=O | 10.2% (inactive)
O=C(O)c1ccccc1/C=N/Nc1ccc(S(=O)(=O)Nc2ccc(Cl)cc2)cc1[N+](=O)[O-] | 10.8% (inactive)
COc1ccc(CN(C)C[C@@H]2OCCCC[C@@H](C)Oc3ccc(NC(=O)Nc4ccc(C(F)(F)F)cc4)cc3C(=O)N([C@H](C)CO)C[C@H]2C)cc1 | 6.39% (inactive)

SMILES | inhibition
CC1COc2ccccc2N1S(=O)(=O)c1ccccc1 (configuration not stated) | -1.33% (inactive)
C[C@H](CO)N1C[C@H](C)[C@@H](CN(C)S(=O)(=O)c2ccc(F)cc2)Oc2cc(C3=CCCC3)ccc2S1(=O)=O | -0.634% (inactive)
CC(C)c1cn([C@H]2C[C@@H]3O[C@H](CO)CC[C@@H]3O[C@@H]2CCc2ccc(C#CC3CCCCC3)cc2)nn1 | -3.82% (inactive)
COc1ccccc1OCc1nnc(SCC(N)=O)n1-c1ccccc1 | -0.045% (inactive)
COc1ccc(CN(C)C[C@H]2Oc3c(NS(=O)(=O)c4ccc(Cl)cc4)cccc3C(=O)N([C@H](C)CO)C[C@@H]2C)cc1 | -1.84% (inactive)
Cc1cccc(-c2ccc(C3[C@@H]4CN(C(=O)Nc5ccc(C(F)(F)F)cc5)C[C@H]3N4)cc2)c1 (some centres not stated) | 7.01% (inactive) and 16.1% (active)
O=C(Cc1ccccc1)N1C[C@H]2[C@@H](c3ccccc31)[C@H](CO)N2C(=O)c1ccc(F)cc1 | 0.689% (inactive)
COc1ccccc1NC(=O)N(C)C[C@H]1Oc2cc(Br)ccc2S(=O)(=O)N([C@H](C)CO)C[C@@H]1C | -3.29% (inactive) and -0.792% (inactive)
C#CCOc1ccc(/C=C2/C(=O)ON=C2C)cc1OCC | -2.23% (inactive)
C[C@H]1CN([C@@H](C)CO)C(=O)c2cc(C#CC3CCCC3)cnc2O[C@@H]1CN(C)C(=O)Cc1ccccn1 | 0.934% (inactive)
O=C(N/N=C/c1ccco1)c1ccc(NC(=O)C2CC2)cc1 | 0.297% (inactive)
Cc1noc(C)c1NC(=O)N[C@H]1C=C[C@@H](CC(=O)Nc2ccccc2)O[C@H]1CO | 1.42% (inactive)
Cc1cc(C)cc(C(=O)NC2C(=O)N3C(C(=O)O)=C(CSc4nnc(C)s4)CSC23)c1 (configuration not stated) | -0.622% (inactive)
COc1ccccc1S(=O)(=O)N1C[C@@H]2N[C@H](C1)C2c1ccc(-c2cccc(C)c2)cc1 (some centres not stated) | 1.28% (inactive) and 16.2% (active)
C[C@@H]1CCCCO[C@H](CN(C)Cc2ccc(Cl)c(Cl)c2)[C@H](C)CN([C@@H](C)CO)C(=O)c2cc(NC(=O)CCC(F)(F)F)ccc2O1 | 11% (inactive)
C=CCN1C(=O)C2(OCCCO2)c2cccc(Cl)c21 | -2.09% (inactive)
COc1ccc(S(=O)(=O)N(C)C[C@@H]2OCCCC[C@@H](C)Oc3ccc(NS(=O)(=O)c4ccccc4)cc3C(=O)N([C@@H](C)CO)C[C@H]2C)cc1 | 4.81% (inactive)
O=C(Nc1ccccc1F)N1C[C@@H]2[C@H](c3ccccc31)[C@@H](CO)N2C(=O)Nc1ccccc1 | -0.735% (inactive)
COCC(=O)N(C)C[C@H]1Oc2cc(C#CC(C)C)ccc2S(=O)(=O)N([C@H](C)CO)C[C@@H]1C | 3.27% (inactive)
CN(C)CC(=O)Nc1ccc2c(c1)[C@H]1C[C@H](CC(=O)NCc3ccc4c(c3)OCO4)O[C@@H](CO)[C@H]1O2 | 0.927% (inactive)
COC(=O)C1=C(C)N(C)C(=O)NC1c1ccc([N+](=O)[O-])o1 (configuration not stated) | 17.2% (active)
CCN(CC(=O)NCCc1ccccc1)S(=O)(=O)c1ccccc1 | 13.5% (inactive)
CCCN(C)C[C@H]1Oc2ncc(C#CCOC)cc2C(=O)N([C@@H](C)CO)C[C@H]1C | 0.664% (inactive)
Cc1ccccc1C(=O)OC1OC(=O)C(Cl)=C1Nc1ccccc1 (configuration not stated) | -2.37% (inactive)
